Five compounds from PubChem BioAssay AID504647 (National Center for Advancing Translational Sciences (NCATS), 2011) can be followed below.

Some of the results follow. Active and inactive are the calls of the source. The rule behind the calls is not given here.

This experiment can be described thus: Assay for Inhibitors of Influenza NS1 Protein Function: Influenza virus replication assay in MDCK cells infected with virus A/PR/8/34. Particulars: MDCK infected influenza A/PR/8/34, virus titer TCID50, at 5 µM; viability: measured here: MDCK cell viability, stronger effect = higher value; virus titer (log TCID50): stronger effect = lower value. An excerpt: NIH Chemical Genomics Center [NCGC]
NIH Molecular Libraries Probe Centers Network [MLPCN]
Assay Submitter (PI): Daniel Engel
Influenza is a world-wide public health problem and emerging forms of the virus have the potential to cause a pandemic of equal or greater magnitude to the outbreaks recorded in 1918, 1957 or 1968. Vaccine development is proceeding and there also exist two classes of anti-influenza compounds. However these therapeutic modalities are neither fully effective nor widely enough available to fulfill global needs. In addition their potential usefulness against newly emergent strains is not known. Efforts are needed to develop novel agents against influenza virus, including broad-spectrum agents. Identification of small molecules that inhibit NS1 function either directly or by interfering with specific cellular pathways may be a key to increasing our defense against the virus.
We have miniaturized and optimized a cell based assay in which NS1 from influenza A is expressed in the budding yeast S. cerevisiae. NS1 is a multi-functional protein that counters the host innate immune response and facilitates viral versus cellular gene expression. Expression of NS1 causes a pronounced slow growth phenotype in yeast due to its intrinsic molecular activities. Small molecules that suppress the slow growth phenotype can be identified by a straightforward growth recovery assay using optical density (OD) as the measurement. The same yeast strain not expressing NS1 was used as positive control in the yeast growth recovery assay. The present experiment attempted to confirm the activity of compounds observed in the primary screen.
This assay confirms the activity of compounds from the primary screen by measuring their affect on viral replication.
Protocol details are given in Basu et al. J. Vir. 83(4):1881-1891 2009. […] All media and sera were from Invitrogen. […] Confluent cell monolayers were infected at a multiplicity of infection (MOI) of 0.1 for 48 h in the presence or absence of 5uM compound. Compounds were added at the beginning of infection and were present throughout the infection. After 48 h virus titers were determined by standard TCID50 analysis.
For `O=C1c2cccc(OCC(=O)N3N=C(c4cccs4)CC3c3ccc(F)cc3)c2CCN1Cc1ccccc1` (stereo not given), the virus titer (log TCID50) is 8.5 log10 TCID50 (inactive) and the viability is 91%.
In the same order, the values of `CCCc1cc(=O)[nH]c(SCC(=O)c2cc(C)n(CCC)c2C)n1` are 7.5 log10 TCID50 (active) and 95.4%.
In the same order, the values of `Cc1cc(C)c2cc(CN(Cc3nnnn3Cc3ccc(F)cc3)C3CCCC3)c(=O)[nH]c2c1` are 8.5 log10 TCID50 (inactive) and 103%.
On to `O=c1cc(O)nc(SCc2ccccc2Cl)[nH]1`, for which the viability was found to be 104% and the virus titer (log TCID50) is 7.66 log10 TCID50 (inactive).
On the same counts, the results for `Cc1ccc(Cn2c(C)nc3c(c2=O)c2nc4ccccc4nc2n3Cc2ccco2)cc1` are 101% and 7.5 log10 TCID50 (active).

In general, viability refers to a read-out of living cells in per cent, often relative to untreated cells.
